Drawing on PubChem BioAssay (NCI), this text covers growth inhibition for nine molecules.

Assay [1] is described as follows: NCI Yeast Anticancer Drug Screen. Data for the rad50 strain (AID 155).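 Further: 0% = growth of vehicle-only cultures of the same strain.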 Conditions: S. cerevisiae rad50 strain growth inhibition, stronger effect = higher value. In outline: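 A DNA repair-deficient yeast mutant serves as the test organism; compound-induced growth inhibition is calculated against vehicle-treated cells.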
Assay [2] in a line: NCI Yeast Anticancer Drug Screen. Data for the mec2-1 strain (AID 157). The following applies: S. cerevisiae mec2-1 strain, stronger effect = higher value. The procedure, abridged:
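Yeast mec2-1 mutant treated with compound. Readout: growth inhibition vs vehicle controls.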

Assay [3] is described as follows: NCI Yeast Anticancer Drug Screen. Data for the sgs1 mgt1 strain (AID 161).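 Further: 0% = growth of cultures given vehicle only.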 The following applies: S. cerevisiae sgs1 mgt1 strain, stronger effect = higher value. In outline:
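Read-out: growth inhibition vs vehicle controls. Cells: mutant yeast strain deficient in DNA damage repair.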

A short description of assay [4]: NCI Yeast Anticancer Drug Screen. Data for the cln2 rad14 strain (AID 165).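 Further: 0% = growth equal to vehicle treated cultures.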 The following applies: S. cerevisiae cln2 rad14 strain, stronger effect = higher value. In outline: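 cln2 rad14 yeast strain; compound exposure; growth inhibition read vs vehicle controls.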
Assay [5] in a line: NCI Yeast Anticancer Drug Screen. Data for the bub3 strain (AID 167). The following applies: S. cerevisiae bub3 mutant strain, stronger effect = higher value. In outline:
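Inhibition values come from growth of compound-treated mutant yeast normalised to vehicle-treated controls.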

A short description of assay [6]: NCI Yeast Anticancer Drug Screen. Data for the mlh1 rad18 strain (AID 175). Conditions: S. cerevisiae mlh1 rad18 strain growth inhibition, stronger effect = higher value. In outline: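 Yeast w/ defined DNA-repair lesions; compound exposure; growth vs vehicle controls → % inhibition.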
Setting [7] is: at 5.0 µM (retest, dose inferred, filed as 0.5).
Where [8] appears, read: at 50.0 µM (retest, dose inferred, filed as 5.0).

SMILES strings stand for the structures. About 79,000 compounds went through this panel and 15% of them were active in at least one assay; those are over-represented in the sample as a whole. Unmarked numbers belong to inactive results. Active and inactive are the calls of the source. No stated cut-off is given here; in the data, active means growth inhibition above about 70%; inactive means the rest.

As to `C[CH2][Sn]1([CH2]C)[O]C(=O)CC(=O)[O]1`, the growth inhibition in assay [1] (setting [7]) is 18%; in assay [1] (setting [8]), 37%; in assay [1] (at 50.0 µM) it was 48.2%; in assay [2] (setting [7]), 10%; in assay [2] (setting [8]) it was 35%; in assay [2] (at 50.0 µM), 70.6% (active). Further, the growth inhibition in assay [3] (setting [7]) was 14%; in assay [3] (setting [8]), 55%; in assay [3] (at 50.0 µM), 37.8%; in assay [4] (setting [7]), 20%; in assay [4] (setting [8]) it was 19%; in assay [4] (at 50.0 µM), 65.8%. The growth inhibition in assay [5] (setting [7]) was 15%; in assay [5] (setting [8]), 54%; in assay [5] (at 50.0 µM), 59.1%; in assay [6] (setting [7]) it was 16%; in assay [6] (setting [8]), 24%; in assay [6] (at 50.0 µM), 16.5%.
Regarding `NC1=NC(=O)N2CC12` (configuration not stated), the growth inhibition in assay [1] (setting [7]) was 30%; in assay [1] (setting [8]) it was 36%; in assay [1] (at 50.0 µM) it was 48.5%; in assay [2] (setting [7]) it was 13%; in assay [2] (setting [8]), 7%; in assay [2] (at 50.0 µM), -9.3%. Also, the growth inhibition in assay [3] (setting [7]) is 25%; in assay [3] (setting [8]) it was 16%; in assay [3] (at 50.0 µM) it was 8.2%; in assay [4] (setting [7]) it was 20%; in assay [4] (setting [8]) it was 15%; in assay [4] (at 50.0 µM) it was 11.4%. Besides, the growth inhibition in assay [5] (setting [7]) was 21%; in assay [5] (setting [8]) it was 18%; in assay [5] (at 50.0 µM) it was 7%; in assay [6] (setting [7]), 29%; in assay [6] (setting [8]), 52%; in assay [6] (at 50.0 µM) it was 6.4%.
With `COC12C(COC(N)=O)C3=C(C(=O)C(C)=C(NC(C)C)C3=O)N1CC1NC12` (configuration not stated), the growth inhibition in assay [1] (setting [7]) is 5%; in assay [1] (setting [8]), 59%; in assay [1] (at 50.0 µM) it was 47.6%; in assay [2] (setting [7]) it was 10%; in assay [2] (setting [8]) it was 72% (active); in assay [2] (at 50.0 µM) it was 47.9%. For the same molecule, the growth inhibition is 13% in assay [3] (setting [7]); 61% in assay [3] (setting [8]); 48% in assay [3] (at 50.0 µM); 2% in assay [4] (setting [7]); 76% (active) in assay [4] (setting [8]); 52% in assay [4] (at 50.0 µM). In addition, the growth inhibition in assay [5] (setting [7]) is 1%; in assay [5] (setting [8]), 35%; in assay [5] (at 50.0 µM), 30.4%; in assay [6] (setting [7]), 31%; in assay [6] (setting [8]), 92% (active); in assay [6] (at 50.0 µM) it was 78.6% (active).
As to `c1cc[c]([Pb]([S]c2nc3ccccc3[nH]2)([c]2ccccc2)[c]2ccccc2)cc1`, the growth inhibition in assay [1] (setting [7]) is 99% (active); in assay [1] (setting [8]), 99% (active); in assay [1] (at 50.0 µM), 91.4% (active); in assay [2] (setting [7]), 100% (active); in assay [2] (setting [8]) it was 99% (active); in assay [2] (at 50.0 µM) it was 92.7% (active). Also, the growth inhibition was 99% (active) in assay [3] (setting [7]); 99% (active) in assay [3] (setting [8]); 92.2% (active) in assay [3] (at 50.0 µM); 99% (active) in assay [4] (setting [7]); 99% (active) in assay [4] (setting [8]); 91.8% (active) in assay [4] (at 50.0 µM). Besides, the growth inhibition in assay [5] (setting [7]) is 99% (active); in assay [5] (setting [8]) it was 99% (active); in assay [5] (at 50.0 µM), 91.3% (active); in assay [6] (setting [7]), 99% (active); in assay [6] (setting [8]) it was 99% (active); in assay [6] (at 50.0 µM) it was 90.3% (active).
`CCCCCCCC(=O)[O][Hg][c]1ccccc1`: the growth inhibition in assay [1] (setting [7]) was 99% (active); in assay [1] (setting [8]), 99% (active); in assay [1] (at 50.0 µM), 99.5% (active); in assay [2] (setting [7]) it was 100% (active); in assay [2] (setting [8]), 100% (active); in assay [2] (at 50.0 µM) it was 99.8% (active). Further, the growth inhibition in assay [3] (setting [7]) is 100% (active); in assay [3] (setting [8]), 100% (active); in assay [3] (at 50.0 µM) it was 99.7% (active); in assay [4] (setting [7]) it was 99% (active); in assay [4] (setting [8]), 99% (active); in assay [4] (at 50.0 µM) it was 99.5% (active). Besides, the growth inhibition is 100% (active) in assay [5] (setting [7]); 99% (active) in assay [5] (setting [8]); 99.8% (active) in assay [5] (at 50.0 µM); 100% (active) in assay [6] (setting [7]); 100% (active) in assay [6] (setting [8]); 99.7% (active) in assay [6] (at 50.0 µM).
Consider `C[CH2][Hg]`, for which the growth inhibition in assay [1] (setting [7]) was 98% (active); in assay [1] (setting [8]), 99% (active); in assay [1] (at 50.0 µM) it was 99.1% (active); in assay [2] (setting [7]), 100% (active); in assay [2] (setting [8]), 99% (active); in assay [2] (at 50.0 µM) it was 99.5% (active). Moreover, the growth inhibition in assay [3] (setting [7]) was 99% (active); in assay [3] (setting [8]), 99% (active); in assay [3] (at 50.0 µM) it was 57.1%; in assay [4] (setting [7]) it was 99% (active); in assay [4] (setting [8]), 100% (active); in assay [4] (at 50.0 µM) it was 59.3%. The growth inhibition is 99% (active) in assay [5] (setting [7]); 99% (active) in assay [5] (setting [8]); 99.2% (active) in assay [5] (at 50.0 µM); 94% (active) in assay [6] (setting [7]); 99% (active) in assay [6] (setting [8]); 52.2% in assay [6] (at 50.0 µM).
Regarding `N#Cc1cc([N+](=O)[O-])c(Cl)c([N+](=O)[O-])c1`, the growth inhibition is 52% in assay [1] (setting [7]); 99% (active) in assay [1] (setting [8]); 91.5% (active) in assay [1] (at 50.0 µM); 46% in assay [2] (setting [7]); 99% (active) in assay [2] (setting [8]); 93% (active) in assay [2] (at 50.0 µM). Further, the growth inhibition in assay [3] (setting [7]) is 100% (active); in assay [3] (setting [8]), 100% (active); in assay [3] (at 50.0 µM), 93.8% (active); in assay [4] (setting [7]), 67%; in assay [4] (setting [8]), 101% (active); in assay [4] (at 50.0 µM) it was 93.3% (active). For the same molecule, the growth inhibition in assay [5] (setting [7]) is 101% (active); in assay [5] (setting [8]), 100% (active); in assay [5] (at 50.0 µM), 92.7% (active); in assay [6] (setting [7]) it was 37%; in assay [6] (setting [8]) it was 100% (active); in assay [6] (at 50.0 µM), 92.2% (active).
For the molecule `[Cl][Pt+2][Cl].[NH-]c1ccc([N+](=O)[O-])cc1[NH-]`, the growth inhibition in assay [1] (setting [7]) was 40%; in assay [1] (setting [8]) it was 73% (active); in assay [1] (at 50.0 µM) it was 63.8%; in assay [2] (setting [7]) it was 27%; in assay [2] (setting [8]), 62%; in assay [2] (at 50.0 µM) it was 75.7% (active). The growth inhibition is 100% (active) in assay [3] (setting [7]); 94% (active) in assay [3] (setting [8]); 75.5% (active) in assay [3] (at 50.0 µM); 99% (active) in assay [4] (setting [7]); 94% (active) in assay [4] (setting [8]); 54.6% in assay [4] (at 50.0 µM). The growth inhibition in assay [5] (setting [7]) is 100% (active); in assay [5] (setting [8]), 95% (active); in assay [5] (at 50.0 µM) it was 68.3%; in assay [6] (setting [7]) it was 58%; in assay [6] (setting [8]), 79% (active); in assay [6] (at 50.0 µM), 70.5% (active).
Consider `CC(Br)C(=O)C(CCN(C)C)(c1ccccc1)c1ccc(Br)s1` (configuration not stated), for which the growth inhibition is -9% in assay [1] (setting [7]); 13% in assay [1] (setting [8]); 4% in assay [1] (at 50.0 µM); -9% in assay [2] (setting [7]); -6% in assay [2] (setting [8]); 0.55% in assay [2] (at 50.0 µM). Besides, the growth inhibition in assay [3] (setting [7]) was -25%; in assay [3] (setting [8]), 10%; in assay [3] (at 50.0 µM), 0.8%; in assay [4] (setting [7]), -12%; in assay [4] (setting [8]), 2%; in assay [4] (at 50.0 µM) it was 80.6% (active). Further, the growth inhibition in assay [5] (setting [7]) is -11%; in assay [5] (setting [8]), -5%; in assay [5] (at 50.0 µM), 16.1%; in assay [6] (setting [7]), -6%; in assay [6] (setting [8]), 14%; in assay [6] (at 50.0 µM), 11.9%.
